Data published in PubChem BioAssay AID651724 (National Center for Advancing Translational Sciences (NCATS), 2012).
Among all 340,000 compounds or so, about 1,700 (0.5%) were called active. Inconclusive results (about 2%) are left out. The sample holds actives, similar compounds and a random draw of the others, so the mix is not that of the screen. Unmarked numbers belong to inactive results. Cut-off read from the data, not from the text of the source: active = activity change below about -65%; inconclusive = mostly about -30% to -63%; inactive = weaker than that.

Test system: CtBP / adenovirus E1A interaction (AlphaScreen)
Experiment: qHTS Assay for Inhibitors of the CtBP/E1A Interaction
Conditions: AlphaScreen GST-E1A/His-CtBP binding, 1536-well; active compounds read low
Excerpt: Carboxyl-terminal binding protein (CtBP) is a co-repressor for many transcription factors. […] Our studies have shown that CtBP is overexpressed in multiple human cancers, including lung, breast, and head and neck cancers. In particular, it is over-expressed in 50% of primary lung cancer and 90% of metastatic lesions. CtBP suppresses epithelial-specific genes as well as genes critical for apoptosis, providing the underlying molecular mechanism for its role in tumorigenesis. […] Based on the above data, we hypothesize that 1) CtBP suppresses the pro-apoptotic and epithelial genes, therefore overexpressed CtBP in human cancer cells increases EMT and cancer survival; 2) decreasing CtBP's function represents a targeted therapy for lung cancer and potentially multiple cancer types. As a co-repressor, CtBP binds to E1A and other transcription factors through a conserved peptide motif to carry out its action. Inhibiting this interaction using small molecules can potentially serve as effective cancer therapeutics.
To this end, we have developed a homogenous AlphaScreen assay targeting the CtBP/E1A interaction. We performed a large scale HTS of the Molecular Libraries Small Molecule Repository (MLSMR) to identify inhibitors of the CtBP/E1A interaction as potential anti-cancer therapeutics. Compounds identified can also be used as chemical probes to better understand the biological functions of CtBP.
NIH Chemical Genomics Center [NCGC]
NIH Molecular Libraries Probe Centers Network [MLPCN]
Assay Submitter (PI): Rui Zhao, University of Colorado Denver
The first step of the 5uL AlphaScreen assay is to dispense assay buffer (50 mM Tris, pH 8.0, 300 mM NaCl, 0.05% BSA, 0.02% Tween 20, 1 mM TCEP) into a Greiner 1536 white solid bottom microtiter plate (789175-F). Five microliters is added to Column 1, 4 uL is added to Column 2 and 3 uL is added to Columns 3 through 48. A 5X protein solution (125 nM GST-E1A protein + 125 nM His-tagged CtBP protein) is mixed and 1 uL is dispensed to Columns 3-48. Using a 1536 pintool, 23 nL of compound is transferred to the assay plate and the plate is incubated with a lid at 37 deg C in the dark for two hours. A solution of 5X AlphaScreen beads is mixed (50 ug/mL Glutathione linked donor beads + Nickel chelated acceptor beads) and 1 uL is dispensed to Columns 2-48. The assay plate is incubated for one hour, with a lid, at 37 deg C in the dark. The plate is read using a Perkin Elmer Envision using an AlphaScreen protocol.
% is set by controls: 0 for no effect and ±100 for the full control effect.

SMILES | activity change
O=c1nc2s/c(=C\c3ccco3)c(=O)n2nc1Cc1ccccc1 | -81.2% (active)
CCOC(=O)N1CCN(C(=O)C(C)NC(=O)c2ccco2)CC1 (stereo not given) | -2.35%
CC(=O)Nc1cccc(-c2ccnc3c2CC(C)(C(=O)NCc2ccco2)O3)c1 (stereo not given) | -10.5%
CC(C)C[C@@H](COCc1ccc(Cl)cc1)N1CCN(C(=O)c2ccc(Cl)cc2Cl)CCC1=O | 0%
Cc1ccc(-c2cnc(C(O)c3cccc(C)c3C)[nH]2)cc1 (stereo not given) | -4.55%
Cc1ncc(CO)c(/C=N/NC(=O)c2cccc(S(=O)(=O)N3CCCC3)c2)c1O | 0%
COc1ccc(NC(=O)CCC(=O)Nc2cc(OC)c(NC(=O)c3ccco3)cc2OC)c(OC)c1 | -87.4% (active)
O=[N+]([O-])c1ccccc1S(=O)(=O)Nc1cccc2cccnc12 | -78.7% (active)
O=C(Nc1ccc(Cl)c(C(F)(F)F)c1)C1Cc2c(-c3ccccc3Oc3ccccc3)ccnc2O1 (stereo not given) | -3.42%
CCN1CCN(C(c2cccnc2)c2cc(Cl)c3cccnc3c2O)CC1 (stereo not given) | -99.3% (active)
CC(C)Nc1ncnc2c1ncn2[C@H]1CN(Cc2ccncc2)C[C@@H](CO)O1 | 4.17%
COc1cc2ccc(C(C)=O)c(O)c2cc1OC | 3.1%
COc1ccc(/C=N/N(C)C2=NS(=O)(=O)c3ccccc32)cc1OC | -89.3% (active)
Cc1nn(Cc2ccc(Cl)cc2)c(Cl)c1/C=N/NC(=O)c1cccnc1 | -0.89%
NC(c1ccccc1)c1csc(NC(=O)Nc2cccc(C(F)(F)F)c2)n1 (stereo not given) | -14.2%
NC(=O)N/N=C\c1cccs1 | -12.4%
O=C(NC1CCCCC1)C(c1cc2ccccc2o1)n1c(=O)c(-c2ccco2)nc2ccccc21 (stereo not given) | 6.62%
CN[C@H]1C[C@H]2c3cc(Oc4ccccc4C)ccc3CCN2C(=O)[C@H]1[C@H](C)O | -12.1%
CN(C)S(=O)(=O)c1ccc(Cl)c(NC(=O)COC(=O)CC(NC(N)=O)c2ccc(Cl)cc2)c1 (stereo not given) | -6.53%
Cc1cccc(C)c1NC(=O)CN1CCN(c2ccc(F)cc2)CC1 | -4.18%
Oc1ccc(-c2nc3ccccc3nc2-c2ccc(O)cc2O)c(O)c1 | -12.2%
CCOc1ccc(-n2c(O)c(/C=N/Nc3nnc(C)c(=O)[nH]3)c3ccccc3c2=O)cc1 | -92.9% (active)
Cc1ccc(-n2c(SCC(=O)NCCC3=CCCCC3)nc3n[nH]c(C)c3c2=N)cc1Cl | -20.7%

SMILES | activity change
O=C(N/N=C/c1ccccn1)C12CC3CC(CC(C3)C1)C2 | 1.59%
Cc1cc(C)nc(N/N=C/c2c(CO)cnc(C)c2O)n1 | -85.2% (active)
CCCCc1c(-c2ccc(Br)cc2)ncn1CCc1ccccc1OC | -11.3%
COc1ccc(C(C(=O)NCc2ccccc2)n2c(=O)c(-c3ccccc3)nc3ccccc32)cc1 (stereo not given) | 0%
Cc1nc2c(OCc3ccc(Cl)cc3Cl)cccn2c1N(C)CC1CC1 | -25.5%
Nc1nonc1-n1nnc(C(=O)N/N=C/c2ccccc2O)c1CN1CCCC1 | -92.6% (active)
Cc1cc(Nc2ccc(N3CCOCC3)cc2)c2cccc(C)c2n1 | -16.1%
Cc1cc(NC(=O)CSc2ncc(C(F)(F)F)cc2Cl)no1 | -2.36%
COc1ccc(NC(=O)CCNC(=O)Cn2cnc3sc4c(c3c2=O)CCCC4)cc1OC | 0.477%
S=C(NN=Cc1ccccn1)Nc1ccccn1 | -73.6% (active)
CC(C)n1ncc2c(C(=O)N3CCN(Cc4cccs4)CC3)cc(C3CC3)nc21 | -9.59%
O=C(CSc1nc2ccccc2o1)N1CCN(c2ccccc2)CC1 | -3.28%
Cc1nc2c(OCc3cccc(Cl)c3)cccn2c1N(C)CC1CC1 | -6.06%
COc1cc(C(=O)CCc2ccc3c(c2)OCO3)cc(OC)c1OC | 2.78%
COc1ccc(C=C2CCC3C(CCCC34OCCO4)C2=O)cc1 (stereo not given) | -0.25%
CCCC/C=C/c1cccc2nncn12 | 2.58%
C/C(CC(=O)Nc1ccc(N(C)C)cc1)=N\NC(=O)c1ccccc1F | -8.83%
COc1ccc(CC(=O)NCC(=O)N/N=C/c2cc(Br)ccc2OC)cc1 | -87.6% (active)
Cn1cc(Cl)c(C(=O)NNC(=S)Nc2cccc(Cl)c2)n1 | -27.4%
Cc1ccc(S(=O)(=O)N2C[C@H]3n4c(=O)ccc(=O)n4C[C@H](OC(=O)NC4CCCC4)[C@@]3(O)C2)cc1 | 2.31%
COc1ccccc1N1CCN(/N=C/c2ccc(O)cc2O)CC1 | -7.8%
CC(C)(C)C(=O)CSc1nc2ccccc2o1 | 11.1%
Oc1c(C(c2ccccn2)N2CCOCC2)ccc2cccnc12 (stereo not given) | -81.3% (active)

SMILES | activity change
CCC(C(=O)OCCN(CC)CC)c1ccccc1 (stereo not given) | -0.583%
C/C(=N\Nc1ccc(Cl)nn1)c1ccccc1O | -87.6% (active)
CCc1nc2ccc(C(=O)Nc3cccc(OC)c3)cn2c1N(CCC(C)C)CCN(C)C | -9.75%
CC(=O)Nc1cc(-c2ccc(N3CCN(C)CC3)cc2)cn2c(-c3ccc(F)cc3)cnc12 | -22%
COc1cccc(NC(=S)NCCCN2CCOCC2)c1 | 5.66%
Cc1cc(Br)cn2c(Cc3ccccc3C(F)(F)F)c(C3CCCCC3)nc12 | -6.97%
O=C1c2ccccc2C(=O)c2c1cccc2N1CCN(Cc2ccccc2)CC1 | -94.4% (active)
CCN(CC)CCOc1ccc2c(c1)C(=NNC(=O)c1ccccn1)c1cc(OCCN(CC)CC)ccc1-2 | -70.2% (active)
COc1cc(OC)c(/C=N/NC(=O)c2ccc([N+](=O)[O-])cc2)cc1Br | -0.151%
CCCCCNC(=O)Cc1ccc(OC)cc1 | 12.5%
CCCCCNC(=O)C1C(=O)Nc2ccccc2C(=O)N1C(C)(C)C (stereo not given) | -0.209%
CCN(CC)C(=O)C1=C(C)N(Cc2ccccc2)C(=O)C(CC(=O)NC(c2ccccc2)c2ccccc2)C1 (stereo not given) | -5.91%
NC(=O)NC(CC(=O)NNC(=O)c1ccccn1)c1ccc(Cl)cc1 (stereo not given) | -76% (active)
O=C(COc1ccc(Cl)cc1Cl)N/N=C/c1ccccn1 | -13%
CCCCC(=O)N(C)c1c(CC)nc2c(OCc3ccc(S(C)(=O)=O)cc3)cccn12 | 0.375%
Cc1nc2ccccc2nc1N/N=C/c1ccc(O)cc1O | -92.6% (active)
Cc1cc(Nc2ccc(C(=O)N3CCCCC3)cc2)c2cccc(C)c2n1 | 1.83%
Cc1onc(-c2ccccc2)c1-c1nnc(COC(=O)c2ccc(N(C)C)cc2)o1 | 2.13%
COc1ccc(Cc2nnc(N/N=C/c3ccccc3O)[nH]c2=O)cc1OC | -73.4% (active)
C#Cc1ccc(NC(=O)C2(C)CCN2C(=O)Cc2ccc(-c3ccccc3)cc2)cc1 (stereo not given) | 0.392%
COc1ccc(Cc2nnc(SCC(=O)Nc3ccc(C)c(Cl)c3)[nH]c2=O)cc1 | -19.5%
C=CCOCCN(C)C1=NS(=O)(=O)c2ccccc21 | 0.314%
CCCCCCCCN1C(=O)[C@H](CC(=O)NCc2cccc3ccccc23)C[C@@]2(C(=O)OC)CCCCC=C12 | -7.91%

SMILES | activity change
O=C(Nc1ccccc1)/C(=C\c1ccco1)NC(=O)c1ccco1 | 0.317%
Cc1cc(C(=O)N/N=C/c2cc([N+](=O)[O-])cc(C)c2O)n[nH]1 | -87.9% (active)
COc1cccc(CNc2nc(NCc3ccccc3OC)nc3ccsc23)c1 | -7.75%
O=C(Nc1ccc(Cl)cc1)C1Cc2c(-c3ccc4c(c3)OCO4)ccnc2O1 (stereo not given) | -5.12%
Cc1ccc(NC(=O)c2nc[nH]c2C(=O)N[C@@H](CCCCNC(=O)OC(C)(C)C)C(=O)OC(C)(C)C)cc1 | -1.82%
Cc1cc(=O)oc2c(C)c(OCC(=O)NCCN3CCOCC3)ccc12 | 0.132%
COc1ccc2ccccc2c1/C=N/NC(=O)c1cc(C)[nH]n1 | -8.94%
FC(F)(F)c1ccccc1Cc1c(-c2ccccc2)nc2c3ccccc3ccn12 | 6.14%
O=C(CN1C(=O)C2C3C=CC(C3)C2C1=O)NCCc1ccccc1Cl (stereo not given) | 12.6%
COC(=O)[C@@]12C[C@@H](CC(=O)NCCCCc3ccccc3)C(=O)N(Cc3ccccc3)C1=CCC(C)(C)C2 | -0.75%
O=[N+]([O-])c1cccc(S(=O)(=O)NCc2ccccn2)c1 | 1.03%
CCCOc1ccc(F)cc1-c1cc(C(=O)Nc2ccc(F)c(Cl)c2)[nH]n1 | 2.38%
CC(=O)NC(c1cccc(F)c1)c1nc(-c2cccc(F)c2)cs1 (stereo not given) | 6.59%
O=C(COC(=O)COc1cc(Cl)c(Cl)cc1Cl)NC1CC1 | -0.684%
COc1ccc(Cl)cc1-c1cc(C(=O)Nc2cc(OC)c(OC)c(OC)c2)[nH]n1 | 4%
Clc1cccc(Cc2c(-c3cccc(Cl)c3)nc3ccc(Cl)cn23)c1 | 0.333%
CC(C)(C)Cc1c(C2CCCCC2)nc2ccc(Br)cn12 | 10.7%
Cc1c2cnn(CC(=O)NCc3ccccn3)c(=O)c2c(C)n1Cc1ccc(Cl)cc1 | -67.4% (active)
CCOc1ccc(-n2c(O)c(/C=N/Nc3nc(C)cc(C)n3)c3ccccc3c2=O)cc1 | -6.77%
CC(=O)Nc1cccc(-c2cc(NC=O)c3ncc(-c4ccc(F)c(Cl)c4)n3c2)c1 | 6.58%
CCOc1ccc(N2C(=O)CSC2=NC#N)cc1 | -0.654%
